Test [1] in a line: differential killing of epithelial or mesenchymal cells, primary screen, imaging, PC-3E GFP, TEM4-18 mCherry, co-culture (AID 1345086).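 For all read-outs here: cells exposed to compound for 72 h before imaging.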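 For red/green cell ratio (normalised): normalised mesenchymal count divided by normalised epithelial count so high means epithelial killing.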 As to conditions: imaging cell counts, at 1 µM; for red/green cell ratio (normalised): actives lie on both sides, counts scaled to control wells, 1 = unselective.
Test [2] addresses Mitogen-activated protein kinase 7 (Homo sapiens) (UniProt Q13164). The experiment in a line: ERK5 transactivation activators in reporter cells, primary screen, cell-based, HTS (AID 1508626;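 active = luciferase signal above three times the same-plate solvent-only control wells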;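 note: luciferase driven by Gal4-ERK5 fusion binding five Gal4 sites before minimal TATA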). To be noted: HeLa Gal4-ERK5 transactivation, 18 h, at 5 µM, stronger effect = higher value.
The nature of test [3]: mitochondrial permeability transition inhibitors (AID 1580; call rule not given here). As to conditions: isolated mitochondria, permeability transition inhibition.
The nature of test [4]: polyglutamine-triggered caspase-3 activation inhibitors, cell-based (AID 1583). As to conditions: polyglutamine-induced caspase-3 activation, cell assay; stronger effect = higher value;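 tested at 10 µM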.
Test [5] is described as follows: suppressors of polyQ aggregation in yeast, 75Q-TubU reporter (AID 1593). To be noted: Yeast 75Q polyglutamine aggregation reporter.
The nature of test [6]: rescue of polyQ-huntingtin neuronal dysfunction in worms, whole organism, C. elegans mechanosensory neurons, N-terminal huntingtin (AID 1599). To be noted: touch response, stronger effect = higher value.
Test [7] in a line: inhibitors of mitochondrial cytochrome c release, biochemical, purified mitochondria (AID 1603).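 Note: mouse liver mitochondria challenged with calcium chloride; signal normalized to the plate average as 100%.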 As to conditions: stronger effect = lower value.
A short description of test [8]: inhibitors of polyQ protein aggregation (AID 1604). To be noted: polyglutamine-induced protein aggregation inhibition assay; stronger effect = higher value; tested at 2.5 µM.
The nature of test [9]: enhancers of glutamate uptake in motor neurons, MN-1 cell line (AID 1612).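 Note: tested at 1 µM final; 0% = mean of DMSO vehicle wells on each plate; positive means more glutamate uptake than control and negative means less.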 To be noted: MN-1 motor neuron cells, stronger effect = higher value.
The nature of test [10]: suppressors of polyglutamine aggregation in yeast, 75Q-TubH (AID 1616). As to conditions: S. cerevisiae 75Q-TubH polyglutamine aggregation suppression; stronger effect = higher value.
Test [11] in a line: liver-stage malaria parasite growth inhibition, primary screen, cell-based, HepG2, luciferase luminescence, HepG2 viability (AID 624349; in the data active = parasite load remaining mostly below about 12%, no sharp cut-off; inactive = mostly above about 10%;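 note: 100% = mean of DMSO negative control wells on the same plate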). As to conditions: P. berghei liver stage in HepG2, luciferase luminescence, concentration not given here; parasite load remaining: stronger effect = lower value; viability: measured here: HepG2 viability without parasites.
[12] abbreviates: measured here: epithelial PC-3E GFP cell survival.
[13] abbreviates: measured here: mesenchymal TEM4-18 mCherry cell survival.

Molecules are shown by their SMILES. Results filed as inconclusive are left out. For some assays here: Entries with a potency or affinity are not part of this list. The source made the active and inactive calls.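 Rule for the calls, unless noted: active = compounds killing one labelled cell type while sparing the other, by normalised counts and ratio limits, not self-fluorescent; inactive = the rest.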

The term EC50 denotes the midpoint of the concentration-response curve. As a reminder, the inhibition is the change of the read-out against control, counted positive when it falls. As usually defined, the viability is the share of living cells, or the viability signal relative to a control.

Mitogen-activated protein kinase 7 (Homo sapiens), sequence (Q13164 whole entry, looked up, the tested form may be a part): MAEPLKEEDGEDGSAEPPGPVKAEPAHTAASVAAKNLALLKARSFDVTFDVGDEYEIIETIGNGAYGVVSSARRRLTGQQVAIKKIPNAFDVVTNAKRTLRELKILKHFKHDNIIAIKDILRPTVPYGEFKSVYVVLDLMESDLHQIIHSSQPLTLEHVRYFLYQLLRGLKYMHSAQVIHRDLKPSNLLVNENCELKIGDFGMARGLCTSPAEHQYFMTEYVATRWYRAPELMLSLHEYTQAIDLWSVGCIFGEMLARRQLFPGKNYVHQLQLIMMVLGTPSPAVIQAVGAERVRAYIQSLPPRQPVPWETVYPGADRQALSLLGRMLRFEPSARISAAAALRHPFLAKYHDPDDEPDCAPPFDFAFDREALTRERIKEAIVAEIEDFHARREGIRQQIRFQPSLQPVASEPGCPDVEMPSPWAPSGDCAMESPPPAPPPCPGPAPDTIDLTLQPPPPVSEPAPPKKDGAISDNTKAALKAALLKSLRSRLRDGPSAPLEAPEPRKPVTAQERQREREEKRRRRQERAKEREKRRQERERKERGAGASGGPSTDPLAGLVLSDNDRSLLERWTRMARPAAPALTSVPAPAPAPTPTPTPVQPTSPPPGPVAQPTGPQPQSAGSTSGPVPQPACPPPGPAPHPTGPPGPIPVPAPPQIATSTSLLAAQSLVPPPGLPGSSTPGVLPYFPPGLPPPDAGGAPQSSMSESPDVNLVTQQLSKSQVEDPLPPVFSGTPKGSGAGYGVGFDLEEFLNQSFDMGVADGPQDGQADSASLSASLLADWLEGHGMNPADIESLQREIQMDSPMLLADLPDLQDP

`CCCc1cc(OC)c2c(c1)OCO2`: the red/green cell ratio (normalised) in test [1] is 1.07 (inactive). Besides, the normalised cell number in [1] (setting [12]) is 0.92; in test [1] (setting [13]) it was 0.98. Further, in test [2], the luciferase signal was 216 AU (inactive).

On to `CC(=O)Oc1cc2c(c(C)c1OC(C)=O)CC=C1[C@@]2(C)CC[C@@]2(C)C3C[C@](C)(C(=O)O)CC[C@]3(C)CC[C@]12C` (some centres undefined), for which, in test [1], the red/green cell ratio (normalised) was 0.58 (inactive). The normalised cell number in [1] (setting [12]) amounted to 1.06; in [1] (setting [13]) it was 0.62. In addition, the luciferase signal in test [2] is 48 AU (inactive).

Turning to `O=c1cc(-c2ccc(O)cc2)oc2ccc(O)cc12`, the red/green cell ratio (normalised) in test [1] is 1 (inactive). In addition, the normalised cell number in test [1] (setting [12]) and in test [1] (setting [13]) was 0.97 each time. For the same compound, the luciferase signal in test [2] is 52 AU (inactive).

Regarding `CC(=O)Oc1cc(C)c2c(c1C(OC(C)=O)OC(C)=O)Oc1c(c(C)c(OC(C)=O)c3c1C(OC(C)=O)OC3=O)OC2=O` (centres undefined), the red/green cell ratio (normalised) in [1] is 0.89 (inactive). Moreover, the normalised cell number in test [1] (setting [12]) is 1.03; in test [1] (setting [13]), 0.92. Moreover, the luciferase signal in test [2] was 124 AU (inactive).

Consider `COc1ccc([C@H]2COc3c(ccc(O)c3OC)C2)c(OC)c1O`, for which the red/green cell ratio (normalised) in test [1] is 0.9 (inactive). Besides, the normalised cell number in [1] (setting [12]) worked out at 0.99; in test [1] (setting [13]) it was 0.9. For the same compound, in test [2], the luciferase signal is 60 AU (inactive).

In the case of `CC[C@@H](C(=O)[C@@H](C)[C@@H](O)[C@H](C)[C@@H]1O[C@@H]([C@@H](CC)C(=O)O)CC[C@@H]1C)[C@H]1OC2(C=C[C@@H](O)[C@]3(CC[C@@](C)([C@H]4CC[C@](O)(CC)[C@H](C)O4)O3)O2)[C@H](C)C[C@@H]1C` (some centres undefined), the EC50 in [3] is 100 nM (active). The same compound yielded an inhibition in test [4] of 40.3%. The score in test [5] came out at 0.53. For the same compound, the rescue above control in test [6] was -3.48. Moreover, in [7], the cytochrome c release ratio is 1.06. The inhibition of aggregation in test [8] turned out to be 61.1%. Further, the glutamate uptake change in test [9] was -41.6%. The aggregation suppression score in test [10] stood at 0.25. Moreover, in test [11], the parasite load remaining is -5.04% (inactive) and the viability was found to be 82%. Besides, the red/green cell ratio (normalised) in test [1] is 0.65 (active). The compound also gave a normalised cell number in test [1] (setting [12]) of 0.55. In [1] (setting [13]), this compound gave a normalised cell number of 0.36. Also, the luciferase signal in test [2] is 36 AU (inactive).

As for `C=CCS(=O)C[C@H](N)C(=O)O` (some centres undefined), in test [1], the red/green cell ratio (normalised) is 0.94 (inactive). For the same compound, the normalised cell number is 1.04 in test [1] (setting [12]) and 0.98 in test [1] (setting [13]). Besides, the luciferase signal in [2] was 128 AU (inactive).

With `CC(=O)O[C@H]1C[C@@H](OC(C)=O)C(C)(C)C2C[C@@H](O)[C@]3(C)C(CC[C@@]4(C)[C@H](c5ccoc5)OC(=O)[C@H]5O[C@]543)[C@]21C` (some centres undefined), the red/green cell ratio (normalised) in [1] is 0.99 (inactive). The normalised cell number in [1] (setting [12]) is 0.87; in [1] (setting [13]), 0.86. Moreover, the luciferase signal in test [2] was 28 AU (inactive).

For the compound `CC(C)c1ccc2c(c1)CCC1C(C)(C(N)=O)CCCC21C` (centres undefined), the red/green cell ratio (normalised) in test [1] is 1.04 (inactive). Besides, the results for the normalised cell number in test [1] (setting [12]) and in test [1] (setting [13]) were 1.22 and 1.27, respectively. In addition, the luciferase signal in test [2] was 64 AU (inactive).

Take `CC(=O)O[C@@H]1CC[C@@]2(C)C(CC[C@]3(C)C2CC=C2C4CC(C)(C)CC[C@]4(C(=O)O)CC[C@]23C)C1(C)C` (some centres undefined): the red/green cell ratio (normalised) in test [1] is 0.84 (inactive). Besides, the normalised cell number is 1.04 in test [1] (setting [12]) and 0.87 in [1] (setting [13]). Besides, the luciferase signal in test [2] was 44 AU (inactive).

Consider `CC1=CC(=O)C2C(C)(C)CCC[C@]2(C)[C@@]1(O)CCc1ccoc1` (some centres undefined), for which the red/green cell ratio (normalised) in test [1] was 1.02 (inactive). In addition, the normalised cell number in [1] (setting [12]) worked out at 0.94; in test [1] (setting [13]), 0.96. Besides, the luciferase signal in [2] was 128 AU (inactive).

Turning to `S=c1ccss1`, the red/green cell ratio (normalised) in [1] is 1.04 (inactive). Moreover, the values for the normalised cell number in [1] (setting [12]) and in test [1] (setting [13]) were 1.15 and 1.2, respectively. Besides, in test [2], the luciferase signal is 52 AU (inactive).

Turning to `COC1=CC(=O)C(O)=C/C1=C\C=C\c1ccccc1`, the red/green cell ratio (normalised) in [1] was 1.11 (inactive). The normalised cell number in [1] (setting [12]) came out at 0.95; in test [1] (setting [13]), 1.06. Besides, in test [2], the luciferase signal is 12 AU (inactive).

As for `COc1ccc(-c2oc3cc(OC)c(OC)c(OC)c3c(=O)c2OC)cc1`, in [1], the red/green cell ratio (normalised) is 1.04 (inactive). Moreover, the values for the normalised cell number in [1] (setting [12]) and in test [1] (setting [13]) were 1.02 and 1.05, respectively. In addition, in test [2], the luciferase signal was 72 AU (inactive).

`COc1ccc(-c2cc(=O)c3c(O)c(OC)c(OC)c(OC)c3o2)cc1OC`: the red/green cell ratio (normalised) in [1] was 1.15 (inactive). The normalised cell number came to 0.95 in test [1] (setting [12]) and 1.09 in test [1] (setting [13]). In [2], the luciferase signal is 112 AU (inactive).

`O=C(O)c1cc(=O)c(O)c2c(O)c(O)c(O)cc2c1`: in [1], the red/green cell ratio (normalised) was 0.85 (inactive). The normalised cell number is 1.11 in test [1] (setting [12]) and 0.94 in test [1] (setting [13]). In test [2], the luciferase signal is 100 AU (inactive).

Values taken from PubChem BioAssay.
